Laboratory results from PubChem BioAssay AID1159580 (chemical genetic matrix, 2015).
The campaign covered roughly 5,500 compounds. About 2,000 (36%) were called active. Not shown: some 18% with an inconclusive outcome. Cut-off read from the data, not from the text of the source: active = normalized growth mostly below about 0.91 (no sharp cut-off); inconclusive = no clear call, values can overlap the other calls; inactive = mostly above about 0.92. The list shows a part of the results.

Test: chemical genetic growth profiling, strain panel (AID 1159580);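 note: tested at 20 µM; growth read once vehicle control cultures reached saturation at 30 °C; 1 = growth at the plate median or of vehicle wells; lower values mean less growth of the strain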
Conditions: growth OD

Measured: normalized growth

N#C/C(=C\c1ccc(O)cc1)C(=O)O
inactive: S. cerevisiae deletion strains, locus YJR075W, strain HOC1, active compounds read low 0.979 | S. cerevisiae deletion strains, locus YKL009W, strain mrt4, active compounds read low 0.963 | S. cerevisiae deletion strains, locus YKL068W, active compounds read low 0.999 | S. cerevisiae deletion strains, locus YKL085W, strain MDH1 (second series), active compounds read low 0.973 | S. cerevisiae deletion strains, locus YKL085W, strain MDH1, active compounds read low 0.973 | S. cerevisiae deletion strains, locus YKL160W, strain elf1, active compounds read low 0.988 | S. cerevisiae deletion strains, locus YKL190W, strain CNB1, active compounds read low 0.992 | S. cerevisiae deletion strains, locus YKR001C, strain vps1, active compounds read low 1.01 | S. cerevisiae deletion strains, locus YKR026C, strain gcn3, active compounds read low 0.97 | S. cerevisiae deletion strains, locus YKR091W, strain srl3, active compounds read low 0.994 | S. cerevisiae deletion strains, locus YLL001W, strain dnm1, active compounds read low 0.994 | S. cerevisiae deletion strains, locus YLL026W, active compounds read low 1.01 | S. cerevisiae deletion strains, locus YLL041C, strain sdh2, active compounds read low 0.995 | S. cerevisiae deletion strains, locus YLR027C, strain aat2, active compounds read low 1.01 | S. cerevisiae deletion strains, locus YLR039C, strain RIC1, active compounds read low 0.981 | S. cerevisiae deletion strains, locus YLR058C, strain SHM2, active compounds read low 0.979 | S. cerevisiae deletion strains, locus YLR102C, strain apc9, active compounds read low 0.988 | S. cerevisiae deletion strains, locus YLR113W, strain HOG1, active compounds read low 1.01 | S. cerevisiae deletion strains, locus YLR221C, strain rsa3, active compounds read low 0.984 | S. cerevisiae deletion strains, locus YLR258W, strain gsy2, active compounds read low 1 | S. cerevisiae deletion strains, locus YLR262C, strain YPT6 (second series), active compounds read low 0.993 | S. cerevisiae deletion strains, locus YLR262C, strain YPT6, active compounds read low 0.97 | S. cerevisiae deletion strains, locus YLR268W, strain sec22, active compounds read low 0.985 | S. cerevisiae deletion strains, locus YLR320W, strain mms22, active compounds read low 1.03 | S. cerevisiae deletion strains, locus YLR330W, strain CHS5, active compounds read low 0.992 | S. cerevisiae deletion strains, locus YLR342W, strain FKS1 (second series), active compounds read low 1.07 | S. cerevisiae deletion strains, locus YLR342W, strain FKS1, active compounds read low 1.01 | S. cerevisiae deletion strains, locus YLR357W, strain rsc2, active compounds read low 0.989 | S. cerevisiae deletion strains, locus YLR370C, strain arc18, active compounds read low 0.995 | S. cerevisiae deletion strains, locus YLR371W, strain rom2, active compounds read low 1.01 | S. cerevisiae deletion strains, locus YLR384C, strain iki3, active compounds read low 1 | S. cerevisiae deletion strains, locus YLR418C, strain cdc73, active compounds read low 0.953 | S. cerevisiae deletion strains, locus YML016C, strain PPZ1, active compounds read low 0.992 | S. cerevisiae deletion strains, locus YML032C, strain rad52, active compounds read low 1.03 | S. cerevisiae deletion strains, locus YML120C, strain ndi1, active compounds read low 0.994 | S. cerevisiae deletion strains, locus YML124C, strain tub3, active compounds read low 0.999 | S. cerevisiae deletion strains, locus YMR058W, strain fet3, active compounds read low 0.988 | S. cerevisiae deletion strains, locus YMR078C, strain ctf18, active compounds read low 0.998 | S. cerevisiae deletion strains, locus YMR125W, strain sto1, active compounds read low 0.96 | S. cerevisiae deletion strains, locus YMR129W, active compounds read low 0.982 | S. cerevisiae deletion strains, locus YMR205C, strain PFK2, active compounds read low 1.04 | S. cerevisiae deletion strains, locus YMR223W, strain ubp8, active compounds read low 1.04 | S. cerevisiae deletion strains, locus YMR231W, strain pep5, active compounds read low 1.01 | S. cerevisiae deletion strains, locus YMR263W, strain SAP30, active compounds read low 0.962 | S. cerevisiae deletion strains, locus YMR307W, strain GAS1, active compounds read low 1.12 | S. cerevisiae deletion strains, locus YNL067W, strain RPL9B, active compounds read low 0.974 | S. cerevisiae deletion strains, locus YNL071W, strain lat1, active compounds read low 0.998 | S. cerevisiae deletion strains, locus YNL128W, strain TEP1, active compounds read low 0.927 | S. cerevisiae deletion strains, locus YNL153C, strain GIM3, active compounds read low 0.953 | S. cerevisiae deletion strains, locus YNL183C, strain NPR1, active compounds read low 0.993 | S. cerevisiae deletion strains, locus YNL209W, strain ssb2, active compounds read low 0.997 | S. cerevisiae deletion strains, locus YNL233W, strain BNI4, active compounds read low 0.997 | S. cerevisiae deletion strains, locus YNL248C, strain rpa49, active compounds read low 0.963 | S. cerevisiae deletion strains, locus YNL250W, strain rad50, active compounds read low 0.968 | S. cerevisiae deletion strains, locus YNL271C, strain bni1, active compounds read low 1.01 | S. cerevisiae deletion strains, locus YNL298W, strain CLA4, active compounds read low 1 | S. cerevisiae deletion strains, locus YNL307C, strain MCK1, active compounds read low 1.03 | S. cerevisiae deletion strains, locus YNL322C, strain KRE1 (second series), active compounds read low 0.996 | S. cerevisiae deletion strains, locus YNL322C, strain KRE1, active compounds read low 0.977 | S. cerevisiae deletion strains, locus YNR049C, strain mso1, active compounds read low 0.996 | S. cerevisiae deletion strains, locus YNR052C, strain pop2, active compounds read low 1 | S. cerevisiae deletion strains, locus YOL006C, strain TOP1, active compounds read low 0.912 | S. cerevisiae deletion strains, locus YOL012C, strain htz1 1.16 | S. cerevisiae deletion strains, locus YOL147C, strain pex11, active compounds read low 0.998 | S. cerevisiae deletion strains, locus YOR001W, strain rrp6, active compounds read low 0.982 | S. cerevisiae deletion strains, locus YOR061W, strain CKA2, active compounds read low 0.954 | S. cerevisiae deletion strains, locus YOR069W, strain VPS5, active compounds read low 0.992 | S. cerevisiae deletion strains, locus YOR070C, strain gyp1, active compounds read low 1 | S. cerevisiae deletion strains, locus YOR080W, strain dia2, active compounds read low 0.996 | S. cerevisiae deletion strains, locus YOR083W, strain WHI5, active compounds read low 0.978 | S. cerevisiae deletion strains, locus YOR106W, strain vam3, active compounds read low 0.997 | S. cerevisiae deletion strains, locus YOR136W, strain idh2, active compounds read low 1 | S. cerevisiae deletion strains, locus YOR144C, strain elg1, active compounds read low 0.993 | S. cerevisiae deletion strains, locus YOR184W, strain ser1, active compounds read low 1.08 | S. cerevisiae deletion strains, locus YOR231W, strain MKK1, active compounds read low 1.04 | S. cerevisiae deletion strains, locus YOR265W, strain rbl2, active compounds read low 1 | S. cerevisiae deletion strains, locus YOR270C, strain vph1, active compounds read low 0.989 | S. cerevisiae deletion strains, locus YOR290C, strain snf2, active compounds read low 0.958 | S. cerevisiae deletion strains, locus YOR316C, strain cot1, active compounds read low 0.985 | S. cerevisiae deletion strains, locus YPL051W, strain arl3, active compounds read low 0.988 | S. cerevisiae deletion strains, locus YPL055C, strain LGE1, active compounds read low 0.908 | S. cerevisiae deletion strains, locus YPL078C, strain atp4, active compounds read low 0.971 | S. cerevisiae deletion strains, locus YPL106C, strain sse1, active compounds read low 1 | S. cerevisiae deletion strains, locus YPL240C, strain hsp82, active compounds read low 0.986 | S. cerevisiae deletion strains, locus YPL241C, strain CIN2, active compounds read low 0.985 | S. cerevisiae deletion strains, locus YPL256C, strain CLN2, active compounds read low 1.09 | S. cerevisiae deletion strains, locus YPR119W, strain clb2, active compounds read low 1 | S. cerevisiae deletion strains, locus YPR141C, strain kar3, active compounds read low 0.977 | S. cerevisiae deletion strains, locus YPR163C, strain tif3, active compounds read low 1.01 | S. cerevisiae deletion strains, locus YPR167C, strain met16, active compounds read low 0.984 | S. cerevisiae deletion strains, strain wtn01, active compounds read low 0.977 | S. cerevisiae strains, strain wild type, active compounds read low 0.983
